# Sampled rows, rich in hits. Any-hit rate of the full collection: about 2.3%.
# NTR1 agonist = agonists of human neurotensin receptor NTR1; AID 493036; 330,000 tested, 0.17% active; activation, % at 20 µM; P30989; NTR1-U2OS beta-arrestin-GFP spot imaging, agonist mode;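 active = activation at or above 40% of the spot to cytoplasm intensity ratio, with at least 20 cells analyzed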;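 note: 0% = DMSO without peptide and 100% = 100 nM NTR1 peptide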
# Granule exo inh = blocks lytic granule exocytosis. AID 651702. inhibition, % at 10 µM. 360,000 tested, 0.66% active. TALL-104 LAMP-1 surface exposure, flow cytometry; cells stimulated with thapsigargin and PMA;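 active = inhibition above about 55%, limit read from the data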
# ABHD5-PLIN5 inh = inhibitors of human ABHD5-perilipin-5 interaction; Q00G26+Q8WTS1; Split G. princeps luciferase complementation, luminescence, 4 h; inhibition, % at 4 µM; 360,000 tested, 0.78% active; AID 602281;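 active = inhibition above the mean inhibition across every tested compound plus 3 SD, cut at about 22% in these data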;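 note: 0% = DMSO only wells and the 100% control is not disclosed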
# Target sequence (Q00G26 whole entry, looked up): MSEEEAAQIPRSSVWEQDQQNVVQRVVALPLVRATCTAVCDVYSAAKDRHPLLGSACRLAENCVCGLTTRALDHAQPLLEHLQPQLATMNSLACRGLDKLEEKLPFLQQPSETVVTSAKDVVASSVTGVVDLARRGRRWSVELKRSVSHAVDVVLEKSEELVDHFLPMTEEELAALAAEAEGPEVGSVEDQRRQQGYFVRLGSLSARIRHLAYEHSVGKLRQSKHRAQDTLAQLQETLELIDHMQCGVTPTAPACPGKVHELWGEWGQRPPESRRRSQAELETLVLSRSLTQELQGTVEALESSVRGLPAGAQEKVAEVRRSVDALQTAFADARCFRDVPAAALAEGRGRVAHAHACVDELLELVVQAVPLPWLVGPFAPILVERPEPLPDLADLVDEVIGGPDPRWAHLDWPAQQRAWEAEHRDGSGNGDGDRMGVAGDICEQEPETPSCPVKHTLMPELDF
# Target sequence (Q8WTS1 whole entry, looked up): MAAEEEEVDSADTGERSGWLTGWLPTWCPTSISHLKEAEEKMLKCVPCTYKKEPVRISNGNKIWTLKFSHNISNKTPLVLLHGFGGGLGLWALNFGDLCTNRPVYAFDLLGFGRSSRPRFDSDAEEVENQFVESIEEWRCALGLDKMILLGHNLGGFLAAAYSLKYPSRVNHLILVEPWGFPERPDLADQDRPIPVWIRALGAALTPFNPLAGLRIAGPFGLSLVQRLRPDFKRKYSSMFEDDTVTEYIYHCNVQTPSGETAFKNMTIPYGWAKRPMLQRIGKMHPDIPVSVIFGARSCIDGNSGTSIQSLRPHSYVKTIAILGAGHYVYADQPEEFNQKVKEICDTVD
# HTR2A ag = activates the mouse 5-HT2A serotonin receptor. P35363. CHO-K1 mHTR2A beta-arrestin complementation, luminescence; percent of 30 µM serotonin response. activation, % at 7.6 µM. 360,000 tested, 0.66% active;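 active = activation above a run cutoff, the mean activation of all tested compounds plus 3 SD, cut at about 14% in these data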;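 note: 0% = plate median of compound wells and 100% = 30 µM serotonin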
# Beta2AR agonist = human beta-2 adrenergic receptor agonism by FAP; response, % (no concentration beside the values); AID 504454; Am2.2-beta2AR cells, FAP receptor internalization, flow cytometry; 340,000 tested, 0.43% active; P07550;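 active = response above a set limit, near 3 SD of response in nonfluorescent compounds, cut at about 42% in these data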
# MOR ag counter = counter-screen for mouse HTR2A agonists: human mu opioid receptor agonists | shares compounds with HTR2A ag | U2OS OPRM1 beta-arrestin PathHunter, luminescence; DMSO 0%, DAMGO 9.3 µM 100% | activation, % at 9.3 µM | 2,300 tested, 5.3% active | AID 624380;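 active = mean activation above the mean of DMSO-only wells plus 3 SD, cut at about 0.5% in these data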
# m5-HT2A ag conf = confirmation of mouse HTR2A serotonin receptor agonists; activation, % at 7.6 µM; 2,300 tested, 19% active; shares compounds with HTR2A ag; CHO-K1 PathHunter beta-arrestin recruitment, luminescence; DMSO 0%, 30 µM serotonin 100%;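 active = mean activation across triplicates above the hit threshold derived in the original primary screen, cut at about 15% in these data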
# * = called active by the depositor; / = not tested or not shown.
SMILES,NTR1 agonist,Granule exo inh,ABHD5-PLIN5 inh,HTR2A ag,Beta2AR agonist,MOR ag counter,m5-HT2A ag conf
O=C(CSC1=NS(=O)(=O)c2ccccc2N1)Nc1ccccc1F,0.7,-2.3,2.8,-8.2,-2.4,/,/
Cc1ccc(-c2csc(NC(=O)C3=NN(c4ccccc4)C(=O)CC3)n2)cc1,8.2,5.2,2.4,17.9*,-1.4,-0.3,-0.7
CCC(=O)NCc1csc(-c2cccs2)n1,-0.6,-8.4,0.2,38.6*,2.8,-0.6,-1.9
Cc1ccc(S(=O)(=O)CCC(=O)N(C)C2CCCCC2)cc1,-0.8,-0.2,0.8,7.2,-7.6,/,/
O=c1n(Cc2ccccc2Cl)nc2n1-c1ccccc1SC2,2.2,-4.4,5.5,-4.2,0.1,/,/
CN1C(=O)/C(=C/c2ccccc2F)Sc2ccc(C(=O)N3CCCC3)cc21,6.7,0.3,5.5,-6.2,-2.9,/,/
Cc1n[nH]c(=S)n(/N=C/c2cccs2)c1=O,0.8,0.4,-5.4,14.4*,2.5,-0.5,-5.4
O=C(c1ccc(NC2=NC3CS(=O)(=O)CC3S2)cc1)N1CCN(c2ccccc2F)CC1 (configuration not stated),-0.8,0.5,6.4,23.7*,-3.3,-0.6,-4.2
O=C(c1cccc(Cl)c1)N1CCN(S(=O)(=O)c2ccc(Cl)s2)CC1,2.5,-0.3,4.0,15.7*,-2.8,-0.4,-3.0
CCOCCn1c(CN2CCN(CC)CC2)nc2c1c(=O)n(C)c(=O)n2C,1.0,-16.5,-5.5,48.3*,6.3,-0.5,-0.6
O=C(O)C1CCCN1S(=O)(=O)c1cccc2nsnc12 (configuration not stated),2.5,-0.7,-5.8,3.2,6.8,/,/
Cc1ccc(C(=O)OCC(=O)NCc2cccc(Cl)c2)cc1S(=O)(=O)N1CCCCC1,1.9,9.2,-10.6,16.8*,-0.7,-0.5,-5.8
Nc1ccc(C(=O)N/N=C\C=C\c2ccc([N+](=O)[O-])cc2)cc1,0.7,2.0,8.7,16.6*,3.5,-0.1,3.6
CC(C)[C@H](NC(=O)c1ccc(C(C)(C)C)cc1)C(=O)N1CCN(Cc2ccc3c(c2)OCO3)CC1,2.1,-3.2,-0.1,33.6*,4.0,-0.5,70.2*
CCCCN(C(=O)CCC(=O)Nc1cc(C)on1)C(C(=O)NC1CCCC1)c1cccc(OC)c1 (configuration not stated),2.6,-6.6,-7.3,14.4*,-6.2,-0.6,-5.0
Cc1c(C(c2ccc([N+](=O)[O-])cc2)c2c(C)n(C)n(-c3ccccc3)c2=O)c(=O)n(-c2ccccc2)n1C,4.3,-3.7,-4.2,2.5,-28.3,/,/
CCc1nn(C(C)C(=O)NCc2cccc(OC)c2)c(=O)c2cc3occc3n12 (configuration not stated),1.3,6.1,2.4,0.4,-4.0,/,/
COC(=O)[C@@]1(Sc2ccc(C)cc2)CC(=O)N(C(=O)/C=C/c2ccccc2)[C@@H]1c1ccccc1,/,-1.4,9.4,-1.0,/,/,/
COc1ccc(C(=O)/C=C/Nc2ccc(S(N)(=O)=O)cc2)cc1OC,1.3,1.2,3.7,1.7,-1.6,/,/
CCc1ccc(CN2CCN(c3ncccn3)CC2)cc1,0.6,-5.4,2.4,8.3,1.6,/,/
CC(=O)Nc1ccc(CN2CCN(CC(C)C)C(CCO)C2)cc1 (configuration not stated),-2.4,-0.8,-3.3,14.4*,1.7,-0.5,-3.7
CC(=O)Nc1ccc(S(=O)(=O)N2c3ccccc3NC(=O)CC2C)c(Cl)c1 (configuration not stated),-1.3,-7.3,3.3,16.9*,-0.2,-0.3,-1.4
COc1ccccc1N1CCN(Cc2ccsc2)CC1,-1.6,-1.2,1.3,3.9,3.5,/,/
COc1ccc(C(=O)NNC2=CC(=O)CC(C)(C)C2)cc1,2.6,-3.0,6.3,18.8*,-1.2,-0.6,0.8
O=C(N[C@@H](Cc1ccccc1)C(=O)N1CCN(S(=O)(=O)c2ccccc2F)CC1)c1ccco1,1.7,0.9,8.5,3.2,-12.6,/,/
CSc1ccc(CCNC(=O)CCc2nnc3ccc(N4CCCCC4)nn23)cc1,3.1,4.3,4.3,20.1*,-21.4,0.7*,4.8
